This assay concerns RXRa DBDmut IVT, anti-RXR (DBD mutation: RXRa K156A/R161A, NR concentration 90 nM). The assay is described as follows: PBM binding z-score (relative to random genomic background probes); higher = stronger binding; sequences stand for … in GC…GCGATTGACAGCGTAGAATGAAGG
The gist of the method:
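The probes on custom Agilent 4×180K protein-binding microarrays were double-stranded, with 34-nt variable regions bearing direct-repeat seeds, single-nucleotide variants, half-site ablations and random human genomic background sequences. Incubation lasted 1 h with ligand-free nuclear receptor dimers in PBS pH 7.4, 2% milk, 0.02% Triton X-100, 1 mM DTT, 0.2 mg/mL BSA and 0.4 mg/ml salmon testes DNA. Antibodies against each partner (one per run) detected bound dimers, and fluorescence scans were regression-normalized. Binding z-scores take the random background probes as reference.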
For TCATATAGGTAAAGGTGAAAGCCGAACGATATGA, the PBM binding z-score came to 0.508. To ATATGTAGGTTACAACCGGGTCATTCAGGCTATG belongs 0.912; to CCTAGTCGGTCAAGGTCACACACGCTATAGGTAC, 2.13. On to CCTACTGGGCCAAAGTCATTGATCAGTCAAAGCA, for which the PBM binding z-score is -0.332. Then CCTCGGAGGACAACAGGAGGTCAGAACTGCCAGA, with 0.497; and GCTCGGAGGTCAAGGTCAGAGCTTTGTCCGTAGA, with 3.19; and ACTAGCAGGCCAAGGGTCACTCAGGATTAGTCCG, with 0.461.

For ATCGATAGGTCGTGAGGTGAGTATACAGAAAGGC, the PBM binding z-score turned out to be 0.0211. The sequence CAAACTAGGTCAAAGGTCAAAGTCGAGCCAACCA gave a PBM binding z-score of 2.87.

CCAGACAGGTGAATGGTAACTCAGTCTGGTACGC gave a PBM binding z-score of -0.0115. Then TGAATGAGGTTATAAGATCATGGAACGTTGCAAA, with 0.832; and TCTCGGAGGACACGAAGGTCAGAGCATTCCAGAG, with 0.583; and GCTAGTTGGTCAGTAAAAGGACACACACCGGTCG, with -0.384.

TAGCCTAGGTCATCGGGCCAGTATAGTACGCATC had a PBM binding z-score of 0.957. CGAACTAGATCATTGACAGGACAGTGAATAGTAA returned a PBM binding z-score of 0.0168. On to TCTATTAGTTGATGGGCAACCGACGAGTCCGTTT, for which the PBM binding z-score turned out to be 1.49. Then CGAACTAGGTCATTGACAGGACAGTCAATAGTAA, with 2.45; and CGAACAAGGTCAAGGACAGTGAATCTCCGCACGC, with 3.61. Then TCTCGGAGGACACGAAAGGTCAGAGCTCGACATC, with 0.844; and TCTGCTAGGTCAACGATGGTCAGCTACTCTGCTA, with 0.833.

Sequence ATCTCTAGGTAAGACCCAGTTCAGTGAAGAACGC had a PBM binding z-score of 0.175. Sequence GCTTGTAGATCAAAGTTAAGAAAGACTAAGCTAA gave a PBM binding z-score of -0.0516. Then CCTACTGGGCCATTCAGAGGTAATTGATCATATG, with -0.042; and TCAATTAGTTGATTAGGGCAACCGAAACAGCGGA, with 0.983; and GCTTGTAGGTCAAGGTTAAGAAAGACTAAGCTAA, with 1.26. Then CCGAGTAGGTTATGGTGCATTCAGGCAACGGTGA, with 0.527; and ACACGGAGGACAAAGGTCAGAGCTACGCCAGTGA, with 1.57; and GCTTATAGGTAATACAAGGTGAAAGTCCGATTGT, with 0.59. For TGATTGAGGTTATAAGATCAGGGAACGTTGCAAA, the PBM binding z-score stood at 0.404. On to GTACCAAGGTGAATAGGTCGTTAATGAGTAGGCG, for which the PBM binding z-score was -0.112. For TCTATTAGTTGATTACGGCAACCGAAACAGCGGA, the PBM binding z-score amounted to 1.38. Then AGTCAAAGTTCATCTAGATAACGTAAGATATGCT, with 4.57; and AGAATGAGGTTACCAAAGATCAGGGCAACGCTTG, with 1.14. Then TCTAGTTGGTCAGAGGTCACACACTCGAAATGCG, with 1.92. Consider ATCGAAAGGTCGAGGGTGAGTATACCCACCCGAA, for which the PBM binding z-score stood at 0.471.

The sequence TAGCCTTGGTCATGCGGGCCAGTATAGTGTCGGC returned a PBM binding z-score of -1.52. Then TATATAGGGTCAAAGGCCAGAGTACGAATGTCGA, with 3.21.

Sequence ATCTCTTGGTAAAAGTTCAGTGAATCCCGAGGAT yielded a PBM binding z-score of 0.705. With GCCACTGGGGCAAAGCAGGTTACCATAAGGTTGG, the PBM binding z-score is -0.861.

The values are drawn from the supplement of paper PMC6555819.
